Measured values reported in ChEMBL document CHEMBL3988442, “University of Dundee, Small-Polar-MMV Screening Library” (2021).
For some assays here: Measured potencies and affinities stand elsewhere.

Experiments:
Parameters in all cases: scale not given: direction of the effect not stated beside the values
[1] = biological target: Protein translocase subunit SecA (Escherichia coli (strain K12)) (UniProt P10408); test: Assay to Identify E. coli SecA ATPase Inhibitors; format: functional; conditions: 30 µM
[2] = biological target: T1, Ubiquitin-activating enzyme e1, putative (Leishmania donovani (strain BPK282A1)) (UniProt E9BSI1); test: Leishmania donovani Ubiquitin Activating Enzyme (LdE1); format: functional; conditions: 30 µM
T1 sequence (whole entry): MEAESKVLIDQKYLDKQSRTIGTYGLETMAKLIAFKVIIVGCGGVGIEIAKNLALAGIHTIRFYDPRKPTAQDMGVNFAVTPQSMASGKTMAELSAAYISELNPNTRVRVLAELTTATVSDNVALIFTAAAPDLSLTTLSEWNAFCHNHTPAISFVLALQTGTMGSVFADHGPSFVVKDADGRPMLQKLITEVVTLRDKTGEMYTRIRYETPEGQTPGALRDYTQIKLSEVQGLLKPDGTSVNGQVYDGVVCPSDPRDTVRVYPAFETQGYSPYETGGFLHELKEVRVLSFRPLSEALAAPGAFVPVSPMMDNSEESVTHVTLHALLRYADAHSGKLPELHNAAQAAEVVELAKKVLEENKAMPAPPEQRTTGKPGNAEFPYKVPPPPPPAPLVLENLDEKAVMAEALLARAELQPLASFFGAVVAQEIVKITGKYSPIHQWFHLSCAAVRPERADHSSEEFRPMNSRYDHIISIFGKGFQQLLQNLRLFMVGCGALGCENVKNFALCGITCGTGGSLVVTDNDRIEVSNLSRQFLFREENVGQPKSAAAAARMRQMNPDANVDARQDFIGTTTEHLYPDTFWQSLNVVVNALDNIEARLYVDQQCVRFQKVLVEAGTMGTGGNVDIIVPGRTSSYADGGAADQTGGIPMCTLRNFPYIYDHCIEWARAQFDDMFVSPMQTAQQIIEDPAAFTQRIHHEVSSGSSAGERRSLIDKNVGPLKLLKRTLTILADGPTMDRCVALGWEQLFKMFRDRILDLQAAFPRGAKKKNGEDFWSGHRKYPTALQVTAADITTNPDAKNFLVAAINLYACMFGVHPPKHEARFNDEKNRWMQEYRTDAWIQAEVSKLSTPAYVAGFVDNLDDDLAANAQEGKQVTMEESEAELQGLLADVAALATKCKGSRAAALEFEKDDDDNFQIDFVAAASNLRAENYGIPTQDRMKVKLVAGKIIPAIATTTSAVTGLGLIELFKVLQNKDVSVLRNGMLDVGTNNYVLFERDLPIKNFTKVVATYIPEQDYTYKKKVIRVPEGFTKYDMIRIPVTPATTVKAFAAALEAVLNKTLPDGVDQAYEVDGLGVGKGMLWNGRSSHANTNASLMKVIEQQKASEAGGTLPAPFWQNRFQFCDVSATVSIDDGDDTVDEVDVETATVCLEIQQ

[3] = biological target: AMP-activated protein kinase, AMPK (Homo sapiens) (UniProt P54646+O43741+P54619+Q9UGJ0+Q9Y478+Q13131+Q9UGI9); test: AMP-dependent Kinase enzyme assay. An in vitro enzyme assay that detects ADP turnover that is directly proportional to AMPK activity. This uses naive AMPK that is activated during the assay with MK-8722; format: functional; conditions: 30 µM
[4] = biological target: Sialic acid-binding Ig-like lectin 9 (Homo sapiens) (UniProt Q9Y336); test: Hs-Siglec9 ALPHAscreen SOP 20170721; conditions: 10 µM
[5] = test system: Trypanosoma cruzi; test: Trypanosoma cruzi phosphomannomutase and mannose-1-phosphate guanylyltransferase assay; format: functional; conditions: 10 µM
[6] = biological target: T2, Arginase-2, mitochondrial (Homo sapiens) (UniProt P78540); test: in vitro enzyme assay to detect the production of urea directly proportional to the activity of Arginase II; format: functional; conditions: 33.3 µM; also: in the data most compounds retested in dose-response had high values
T2 sequence (whole entry): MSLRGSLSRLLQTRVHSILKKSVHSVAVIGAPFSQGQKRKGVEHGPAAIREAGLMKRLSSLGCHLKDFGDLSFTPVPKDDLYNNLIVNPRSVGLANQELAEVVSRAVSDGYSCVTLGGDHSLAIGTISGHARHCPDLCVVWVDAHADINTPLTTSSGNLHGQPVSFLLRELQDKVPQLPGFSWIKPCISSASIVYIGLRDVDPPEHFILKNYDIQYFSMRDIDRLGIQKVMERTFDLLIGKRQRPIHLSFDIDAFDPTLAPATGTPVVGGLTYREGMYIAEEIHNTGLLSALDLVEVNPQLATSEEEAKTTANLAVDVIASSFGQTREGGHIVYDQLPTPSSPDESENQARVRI

[7] = biological target: T3, Proteasome subunit beta (Trypanosoma cruzi) (UniProt O96673); test: Trypanosoma cruzi proteasome chymotrypsin-like activity (TcProtChymo) assay.; also: in the data most compounds retested in dose-response had high values; format: functional; conditions: 9.37 µM
T3 sequence (whole entry): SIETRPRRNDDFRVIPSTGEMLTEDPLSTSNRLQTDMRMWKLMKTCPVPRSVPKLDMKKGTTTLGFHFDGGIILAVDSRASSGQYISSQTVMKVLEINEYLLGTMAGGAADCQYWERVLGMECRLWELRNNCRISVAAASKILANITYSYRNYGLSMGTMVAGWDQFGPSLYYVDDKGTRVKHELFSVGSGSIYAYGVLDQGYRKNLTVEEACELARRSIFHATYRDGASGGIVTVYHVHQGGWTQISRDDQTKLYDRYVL

[8] = organism: Homo sapiens; test: To identify inhibition of the IFN signalling (Jak-Stat) pathway via expression of an eGFP reporter gene under the control of an IFN-stimulated response element (ISRE) containing MxA promoter.; format: functional; conditions: 30 µM
[9] = biological target: T4, Tyrosyl-tRNA synthetase, putative (Trypanosoma cruzi (strain CL Brener)) (UniProt Q4DSP6); test: Trypanosoma cruzi tyrosyl tRNA synthetase (TcYRS) _High Tyrosine SOP; format: functional; conditions: 30 µM; also: in the data most compounds retested in dose-response had high values
T4 sequence (whole entry): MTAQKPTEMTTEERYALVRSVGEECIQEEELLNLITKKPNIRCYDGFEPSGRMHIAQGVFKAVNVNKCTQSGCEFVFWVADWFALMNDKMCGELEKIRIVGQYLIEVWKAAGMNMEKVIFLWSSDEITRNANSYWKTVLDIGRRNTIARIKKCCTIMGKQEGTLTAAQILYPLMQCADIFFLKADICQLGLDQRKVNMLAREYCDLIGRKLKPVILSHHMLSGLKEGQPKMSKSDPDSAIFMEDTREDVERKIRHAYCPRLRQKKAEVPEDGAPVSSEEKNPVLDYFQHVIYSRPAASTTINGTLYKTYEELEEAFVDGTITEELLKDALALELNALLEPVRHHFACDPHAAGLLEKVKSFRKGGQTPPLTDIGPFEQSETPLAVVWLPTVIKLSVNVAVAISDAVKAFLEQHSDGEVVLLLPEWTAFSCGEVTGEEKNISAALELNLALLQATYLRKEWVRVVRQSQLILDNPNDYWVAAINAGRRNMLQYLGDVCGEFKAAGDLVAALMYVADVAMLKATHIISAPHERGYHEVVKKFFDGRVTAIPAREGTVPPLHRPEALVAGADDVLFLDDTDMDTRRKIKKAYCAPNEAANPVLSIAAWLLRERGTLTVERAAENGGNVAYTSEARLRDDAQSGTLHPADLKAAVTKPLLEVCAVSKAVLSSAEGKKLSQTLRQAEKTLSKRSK

[10] = biological target: T4, Tyrosyl-tRNA synthetase, putative (Trypanosoma cruzi (strain CL Brener)); test: Trypanosoma cruzi tyrosyl tRNA synthetase (TcYRS) SOP; format: functional; conditions: 30 µM
[11] = biological target: Chromo domain-containing protein 1 (Saccharomyces cerevisiae (strain ATCC 204508 / S288c) (Baker's yeast)) (UniProt P32657); test: ScCHD-1 Enzyme Inhibition Assay; format: functional; conditions: 30 µM; also: in the data most compounds retested in dose-response had high values
Chain of Chromo domain-containing protein 1 (Saccharomyces cerevisiae (strain ATCC 204508 / S288c) (Baker's yeast)) (P32657 whole entry, the tested form may be a part): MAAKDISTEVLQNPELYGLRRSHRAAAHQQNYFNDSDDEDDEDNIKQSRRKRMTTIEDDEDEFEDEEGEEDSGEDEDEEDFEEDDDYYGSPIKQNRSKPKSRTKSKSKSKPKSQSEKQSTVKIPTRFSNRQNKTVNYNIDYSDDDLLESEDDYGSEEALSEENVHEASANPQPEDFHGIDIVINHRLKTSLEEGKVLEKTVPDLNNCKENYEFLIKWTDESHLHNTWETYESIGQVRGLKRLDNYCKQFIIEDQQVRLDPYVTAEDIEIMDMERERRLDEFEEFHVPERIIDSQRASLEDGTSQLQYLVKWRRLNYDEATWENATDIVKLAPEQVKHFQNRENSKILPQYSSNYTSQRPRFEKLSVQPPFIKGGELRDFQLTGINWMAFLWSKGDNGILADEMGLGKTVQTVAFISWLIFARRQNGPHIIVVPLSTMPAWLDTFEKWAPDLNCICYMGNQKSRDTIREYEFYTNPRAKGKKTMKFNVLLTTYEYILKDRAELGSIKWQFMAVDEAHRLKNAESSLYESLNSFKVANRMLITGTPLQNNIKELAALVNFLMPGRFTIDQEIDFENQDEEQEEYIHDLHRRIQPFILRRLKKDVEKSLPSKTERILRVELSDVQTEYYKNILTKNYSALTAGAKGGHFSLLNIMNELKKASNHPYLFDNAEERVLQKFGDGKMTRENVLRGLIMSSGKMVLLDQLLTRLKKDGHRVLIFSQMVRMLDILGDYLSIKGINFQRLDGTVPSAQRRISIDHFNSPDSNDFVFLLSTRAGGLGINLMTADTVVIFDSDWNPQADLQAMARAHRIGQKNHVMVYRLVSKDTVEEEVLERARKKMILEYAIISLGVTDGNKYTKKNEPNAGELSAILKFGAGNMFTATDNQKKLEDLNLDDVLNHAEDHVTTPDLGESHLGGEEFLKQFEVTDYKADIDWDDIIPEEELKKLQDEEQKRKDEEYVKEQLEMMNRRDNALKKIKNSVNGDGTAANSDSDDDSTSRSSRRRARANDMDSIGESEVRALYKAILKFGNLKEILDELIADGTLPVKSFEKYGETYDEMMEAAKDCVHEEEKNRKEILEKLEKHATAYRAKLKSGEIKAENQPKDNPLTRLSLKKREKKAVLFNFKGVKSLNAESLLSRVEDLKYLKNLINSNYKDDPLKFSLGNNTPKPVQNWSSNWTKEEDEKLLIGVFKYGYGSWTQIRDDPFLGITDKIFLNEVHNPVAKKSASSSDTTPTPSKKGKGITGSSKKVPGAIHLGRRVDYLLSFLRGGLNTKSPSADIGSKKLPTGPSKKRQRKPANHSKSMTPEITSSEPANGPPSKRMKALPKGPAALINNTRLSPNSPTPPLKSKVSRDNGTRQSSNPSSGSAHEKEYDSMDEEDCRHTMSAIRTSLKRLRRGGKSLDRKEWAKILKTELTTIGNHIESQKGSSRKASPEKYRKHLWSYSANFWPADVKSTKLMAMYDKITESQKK

Chain of Protein translocase subunit SecA (Escherichia coli (strain K12)) (P10408 whole entry): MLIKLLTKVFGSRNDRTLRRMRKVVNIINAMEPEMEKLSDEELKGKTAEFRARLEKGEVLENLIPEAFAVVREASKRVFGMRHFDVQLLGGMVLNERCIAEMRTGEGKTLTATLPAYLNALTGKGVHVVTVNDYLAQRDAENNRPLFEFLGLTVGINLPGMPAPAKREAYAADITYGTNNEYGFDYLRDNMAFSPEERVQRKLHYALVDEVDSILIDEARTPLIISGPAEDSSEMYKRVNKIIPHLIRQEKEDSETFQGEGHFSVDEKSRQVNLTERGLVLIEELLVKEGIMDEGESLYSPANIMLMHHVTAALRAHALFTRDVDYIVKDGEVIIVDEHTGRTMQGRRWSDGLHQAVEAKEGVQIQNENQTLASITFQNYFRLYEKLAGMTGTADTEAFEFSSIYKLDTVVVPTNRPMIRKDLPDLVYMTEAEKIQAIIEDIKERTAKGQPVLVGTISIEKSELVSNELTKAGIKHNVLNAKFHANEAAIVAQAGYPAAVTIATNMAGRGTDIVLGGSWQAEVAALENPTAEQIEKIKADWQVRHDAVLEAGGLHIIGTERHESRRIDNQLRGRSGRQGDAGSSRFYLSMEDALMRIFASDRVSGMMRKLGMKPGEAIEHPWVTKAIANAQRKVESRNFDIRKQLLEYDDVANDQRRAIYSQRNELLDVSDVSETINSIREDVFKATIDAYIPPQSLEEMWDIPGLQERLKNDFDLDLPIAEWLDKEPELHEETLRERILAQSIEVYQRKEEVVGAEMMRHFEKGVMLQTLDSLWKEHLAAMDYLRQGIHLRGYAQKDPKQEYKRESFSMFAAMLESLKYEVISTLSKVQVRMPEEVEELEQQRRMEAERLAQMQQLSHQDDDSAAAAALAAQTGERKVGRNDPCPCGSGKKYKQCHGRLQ
Chain of Sialic acid-binding Ig-like lectin 9 (Homo sapiens) (Q9Y336 whole entry): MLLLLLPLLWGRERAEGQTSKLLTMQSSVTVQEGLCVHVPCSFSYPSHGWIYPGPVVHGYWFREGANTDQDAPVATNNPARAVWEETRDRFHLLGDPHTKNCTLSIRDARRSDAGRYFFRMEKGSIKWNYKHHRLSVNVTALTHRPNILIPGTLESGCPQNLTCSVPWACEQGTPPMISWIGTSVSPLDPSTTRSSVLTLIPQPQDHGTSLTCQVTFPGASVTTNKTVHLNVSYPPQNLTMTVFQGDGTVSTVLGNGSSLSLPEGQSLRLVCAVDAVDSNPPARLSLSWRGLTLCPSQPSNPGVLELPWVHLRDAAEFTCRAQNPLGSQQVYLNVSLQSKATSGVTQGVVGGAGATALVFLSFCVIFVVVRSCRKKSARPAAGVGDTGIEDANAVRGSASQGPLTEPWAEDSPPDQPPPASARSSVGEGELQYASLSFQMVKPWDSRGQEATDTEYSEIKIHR

Row | Compound | Percent Effect [1] [%] | Percent Effect [2] [%] | Percent Effect [3] [%] | Percent Effect [4] [%] | Percent Effect [5] [%] | Percent Effect [6] [%] | Percent Effect [7] [%] | Percent Effect [8] [%] | Percent Effect [9] [%] | Percent Effect [10] [%] | Percent Effect [11] [%]
1 | CCN(CC)c1ccc(C(=O)NCc2cccnc2-n2cncn2)cn1 | -0.491 | 8.11 | -12.6 | 48.7 | 1.86 | 18.6 | 8.84 | 19.1 | 2.15 | 11.1 | -5.91
2 | Cc1nc(C)c(CC(=O)N2C[C@H]3CC[C@@H]2CN(C(=O)N(C)C)C3)c(=O)[nH]1 | -12.8 | 0 | -2.11 | -2.97 | -5.18 | -1.74 | -2.49 | 26.8 | -1.07 | -1.24 | -2.75
3 | Cn1cc(C(=O)NC[C@@H]2OC[C@H]3CN(Cc4ccco4)CC[C@H]32)cn1 | 1.17 | 8.22 | -8.23 | 6.71 | 5.75 | -2.79 | 8.3 | 17 | 3.12 | 11.1 | -3.21
4 | CCOCC1CN(C(=O)c2cccn2C)Cc2cnn(CC3CC3)c21 (configuration not stated) | -4.01 | 5.2 | -0.603 | 8.24 | 0.69 | -12.3 | 3.48 | 6.88 | 11.6 | 16.7 | -8.59
5 | O=C(Cc1ccc(O)c(Cl)c1)N1CCCCC1CCn1cccn1 (configuration not stated) | -3.9 | 13.5 | 1.21 | 26.9 | 3.09 | 0.476 | 10.9 | 0.632 | 3.7 | 19.5 | -5.17
6 | c1cnn(Cc2cn3c(n2)CN(Cc2nccs2)CC3)c1 | -2.43 | -36.4 | -0.581 | -1.53 | 5.23 | 5.81 | 12.2 | 4.15 | 9.52 | 26.9 | -6.74
7 | COC[C@]12COC[C@H]1CN(Cc1cc(OC)cc(OC)c1)C2 | -2.64 | 2.7 | -1.96 | 2.27 | 4.59 | 6.05 | 11.2 | -4.13 | 1.08 | 7.69 | 2.95
8 | O=C(CCc1ccsc1)NCC1CCN(c2ccccc2)C1 (configuration not stated) | 0.538 | -6.94 | -4.41 | -4.12 | -6.51 | 5.3 | 18.4 | 9.93 | 6.32 | 7.69 | -1.39
9 | CCc1nc(NS(=O)(=O)c2cc(C)ccc2F)no1 | -0.155 | 0 | -9.72 | 8.2 | 6.13 | 15.1 | 3.84 | 1.84 | 2.73 | 6.17 | -2.85
10 | N#Cc1ccccc1CN1C[C@@H]2CC[C@H](C1)N(Cc1cscn1)C2=O | -1.93 | 5.41 | -3.34 | 8.56 | -2.9 | -1.91 | 9.14 | -7.44 | 3.7 | -14.6 | -3.95
11 | CS(=O)(=O)N1CCCCCC1C1CCN(c2ncccn2)CC1 (configuration not stated) | -4.78 | 2.63 | 2.07 | 1.83 | -4.13 | -1.92 | 2.17 | 24.7 | 1.47 | 7.32 | 0.0825
12 | O=C(c1cscn1)N1CC[C@]2(C[C@@H](OCCN3CCCC3)CO2)C1 | -1.81 | 13.3 | 1.02 | -2.21 | -2.95 | -0.699 | 11.4 | 7.58 | 5.32 | 14.1 | -0.0589
13 | CSCCC1c2nc[nH]c2CCN1Cc1cc(Cl)ccc1O (configuration not stated) | -4.06 | -2.67 | -4.48 | 3.19 | 2.63 | 0.521 | 18.3 | 35.7 | 12.6 | 23.5 | -0.295
14 | CC(C)C(C(=O)N1CCCN(Cc2nccn2C)CC1)N1CCCC1 (configuration not stated) | -1.38 | 21.6 | -0.295 | -3.06 | -1.58 | -2.77 | 10.6 | 20 | 2.97 | 13.4 | -5.79
15 | c1ccc(CN2CC[C@@H]3O[C@@H](COCC4CCOCC4)CC[C@@H]32)nc1 | -4.64 | 10.7 | 1.98 | -3.4 | -0.394 | 2.1 | 12.4 | -2.6 | 2.13 | 8.97 | -2.41
16 | CCc1cnc(N2C[C@H]3C[C@H](C(=O)N(C)C)[C@@H](C2)O3)nc1 | -0.24 | 13.3 | 0.237 | 8.45 | 0.579 | -53.6 | 2.91 | -12.6 | 5.21 | 10 | -6.38
17 | COc1ccc(C(=O)N2CCC(Nc3cccnn3)CC2)c(OC)c1 | 1.87 | -3.8 | 3.46 | 2.44 | -4.41 | 5.38 | 0.858 | 0.418 | -1.04 | 2.53 | -16
18 | CCCNC(=O)c1sccc1N(C)S(=O)(=O)c1ccc(Cl)cc1 | 1.13 | 7.89 | -1.42 | -7.73 | -8.67 | 9.47 | 13.3 | 38.4 | -4.25 | -2.6 | -1.51
19 | CCOc1nnc(CN2CCOC(CNc3cccnn3)C2)s1 (configuration not stated) | -1.03 | 20.8 | -24.7 | -0.385 | 2.43 | -3.92 | 11.8 | 10.6 | 16.5 | 7.32 | -11.3
20 | CN(C)c1ccc(CNc2cncc(-n3cccn3)n2)cc1 | -3.75 | 5.2 | 0.00463 | 7.28 | 3.75 | -6.05 | 6.25 | 9.83 | 2.91 | 12.2 | 72
21 | Cc1cc(-c2nnc(SCC(=O)O)n2C(C)c2ccccc2)nn1C (configuration not stated) | -4.08 | 12.5 | -0.551 | 18.6 | 6.32 | 1.77 | 14.9 | 7.01 | 9.47 | 12.8 | -1.69
22 | Cc1ccccc1CCNC(=O)C1CC(=O)N(CC(F)(F)F)C1 (configuration not stated) | -3.95 | 24.3 | -20.9 | -4.07 | 1.42 | -21.2 | 10.1 | 25.2 | 5.42 | 18.5 | -11.1
